The record followed here is PubChem BioAssay AID1240 (Sanford-Burnham Center for Chemical Genomics, 2008).

Among all 50,000 compounds or so, about 800 (1.6%) showed an effect of 50% or more. The entries come from a sample that favours strong results as a whole.

Chain of Bcl-2-like protein 10 (Homo sapiens) (Q9HD36 whole entry, looked up): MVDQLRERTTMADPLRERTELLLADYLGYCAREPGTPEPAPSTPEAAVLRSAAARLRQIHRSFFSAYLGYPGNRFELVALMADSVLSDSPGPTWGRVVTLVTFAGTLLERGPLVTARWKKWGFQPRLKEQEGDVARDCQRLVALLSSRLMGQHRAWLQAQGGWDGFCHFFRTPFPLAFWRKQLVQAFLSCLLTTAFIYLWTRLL

The assay addresses Bcl-2-like protein 10 (Homo sapiens) (UniProt Q9HD36). The experiment in a line: Phenotype converters, Bcl-B/TR3 peptide binding displacement, primary biochemical FP (AID 1240).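 Also: 0% = Bcl-B with tracer peptide and DMSO and 100% = tracer peptide lacking Bcl-B.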 Particulars: GST-Bcl-B / FITC-TR3 peptide fluorescence polarization; stronger effect = higher value; compound at 3.75 mg/L. (In general: Fluorescence polarisation rises when a labelled molecule tumbles more slowly, as on binding a larger partner.)
In the case of `O=C(/C=C/c1ccc(Cl)cc1)Nc1ccc(-c2nc3ccccc3o2)c(O)c1`, the displacement is -0.3%. For `COc1ccc(C(=O)N2CCCc3ccccc32)cc1OC`, the displacement is -3.3%. Turning to `N#C/C(=C\c1ccc(-c2ccc(Cl)cc2)o1)c1ccccc1`, the displacement came to 130%. `CCCS(=O)(=O)c1c(S(=O)(=O)CCC)c2c(C)cccn2c1C(N)=O`: the displacement was -9.8%. For the compound `O=C(/C=C/c1ccc(-c2ccc([N+](=O)[O-])cc2)o1)c1cc2ccccc2o1`, the displacement was 190%. To `O=C(/C=C/Nc1ccccc1F)c1ccccc1` belongs 8.2%; to `Clc1ccccc1C=NN1CCN(Cc2ccccc2Cl)CC1`, -2.4%; to `CC(=O)c1ccc2c3c(onc13)-c1ccccc1C2=O`, 2.4%. On to `COC(=O)C1=C(C(=O)OC)C2(OC1c1cccc(F)c1)C(=O)c1ccccc1C2=O` (stereo not drawn), for which the displacement stood at -0.3%.

As for `Cc1cc(C)nc(NS(=O)(=O)c2ccc(NC(=O)CSc3ncn[nH]3)cc2)n1`, the displacement is 5.3%. `Cc1cccc(N2C(=O)S/C(=C\c3ccccc3)C2=O)c1`: the displacement is 12.3%. Consider `CCOC(=O)C1=C(C)N=c2s/c(=C\c3ccc(OCC)cc3)c(=O)n2C1c1ccccc1` (stereo not drawn), for which the displacement is -1%.

Take `CNC(=O)c1cc2cc(OC)ccc2n1CCN(C)C`: the displacement is -11.4%. `O=S(=O)(c1ccc(Cl)cc1)n1cccc1`: the displacement was 6.8%. In the case of `COc1cc(/C=C2/SC(=S)N(C)C2=O)ccc1OCc1cccc2ccccc12`, the displacement was 6.6%. On to `O=C(NNC(=O)c1cccc(Cl)c1)c1cccc(F)c1`, for which the displacement amounted to -4.7%.

As to `O=C1/C(=C/Nc2ccccc2NS(=O)(=O)c2ccccc2)CCc2ccccc21`, the displacement was 10.4%.

For the compound `CN(C)c1ccc(C=Nn2cnnc2)cc1`, the displacement was -7.2%.

For the compound `COc1ccc(C2C(C(C)=O)=C(Nc3ccccc3)CC(C)(O)C2C(C)=O)cc1` (stereo not drawn), the displacement is 1.4%. Regarding `Cc1ccsc1/C=C(\C#N)c1nc(-c2ccc3c(c2)OCO3)cs1`, the displacement was -27%. For `O=C1c2ccccc2C(=O)c2c(NC3CCCCC3)cccc21`, the displacement is -2.9%.

Consider `CCCOc1c(I)cc(I)cc1/C=C(/C#N)c1nc2ccc(C)cc2[nH]1`, for which the displacement is -4.9%.

For the compound `O=C(CCCN1C(=O)c2cccc3cccc(c23)C1=O)OC/C=C/c1ccccc1`, the displacement turned out to be 6.6%. Turning to `CCOC(=O)C1=C(O)/C(=C/c2ccc(N(C)C)cc2)SC1=Nc1cccc2ccccc12`, the displacement came out at 168%. As to `COc1cccc(-c2nnc(-c3ccncc3)o2)c1`, the displacement turned out to be 6.6%.

On to `O=C(COc1cccc2ccccc12)NCc1cccnc1`, for which the displacement is 8.3%.

In the case of `O=C(NC(=S)Nc1ccc(N2CCCCC2)c(Cl)c1)c1ccco1`, the displacement came to -7.1%. In the case of `O=[N+]([O-])c1ccccc1-c1ccc(/C=C/c2ccc3ccccc3n2)o1` it was 97.9%.

For `Cc1ccc2nc(-c3ccc(NC(=O)c4ccc(S(=O)(=O)N5CCCC5)cc4)cc3)sc2c1`, the displacement is -1.5%. With `CC(NC(=O)CN(c1cccc(C(F)(F)F)c1)S(C)(=O)=O)c1ccccc1` (stereo not drawn), the displacement is 0.7%. Turning to `CCN1C(=O)/C(=C\c2cn(Cc3ccccc3)c3ccccc23)SC1=S`, the displacement amounted to 3.3%.

Take `Cc1cccc(OCC(=O)O/N=C(\N)c2cccc(C)c2)c1`: the displacement was -9.8%. `CN(C)c1ccc(/C=N/NC(=O)c2ccc(CN3CCOCC3)cc2)cc1Br`: the displacement was 6.3%.

In the case of `OC(COCc1ccc2c(c1)OCO2)CN1CCC(Cc2ccccc2)CC1` (stereo not drawn), the displacement came out at 0.1%. To `CN1CCO/C1=C(C#N)\C=C1/C(=O)N(c2c(Cl)cccc2Cl)c2ccccc21` belongs 67.6%; to `O=C(COc1ccccc1[N+](=O)[O-])Nc1ccc(-c2nc3ccccc3o2)cc1`, -1.3%; to `Oc1ccccc1/C=N/Nc1nc2ccccc2s1`, 0.6%. For `O=C(Nc1c(C(=O)N2CCC(Cc3ccccc3)CC2)cnn1-c1ccccc1)c1cccc(F)c1`, the displacement turned out to be 3.5%. For `N#C/C(=C/c1ccc(F)cc1)C(=O)Nc1cccc(Br)c1`, the displacement was determined as -19.5%. For `N#C/C(=C\c1ccc(F)cc1)c1nn(CCO)c(N)c1C#N`, the displacement is -45.5%.

With `N#C/C(=C\c1ccc(-c2ccc(Cl)c(Cl)c2)o1)c1ccccc1`, the displacement was 135%.

For the compound `Cc1c(/C=C/c2nc3ccccc3c(=O)n2C)c2ccccc2n1C`, the displacement is 3%. In the case of `COc1cccc(C2C(C(=O)Nc3ccccc3)=C(C)N=c3s/c(=C/c4ccccc4OC)c(=O)n32)c1` (stereo not drawn) it was 12.1%. `N#CC(C#N)=Cc1cn(-c2ccccc2)nc1-c1ccc(-c2ccc([N+](=O)[O-])cc2)o1`: the displacement is -5.9%. To `N#Cc1c(-c2cccc(Br)c2)c(C#N)c2nc3ccccc3n2c1N` belongs 109%; to `CCc1cc(C)cc(OCCOc2ccc([N+](=O)[O-])cc2/C=C2/SC(=S)N(C)C2=O)c1`, 20.5%; to `O=C(COc1ccc(I)cc1)N/N=C/c1ccc(-c2ccc([N+](=O)[O-])cc2)o1`, 59%. In the case of `CN1C(=O)NC(=O)/C(=C/c2ccc(-c3ccc([N+](=O)[O-])cc3Cl)o2)C1=O`, the displacement came out at 93.6%. `Cc1cc2nc3s/c(=C/c4ccc5c(c4)OCO5)c(=O)n3c2cc1C`: the displacement was -11.4%. Regarding `COc1ccc(Br)cc1C(=O)Nc1cc2nn(-c3ccc(C)cc3)nc2cc1C`, the displacement came to -6.9%.

As for `Cc1cc(N2C(=O)NC(=O)/C(=C\C=C\c3ccco3)C2=O)ccc1Br`, the displacement is -3.7%. In the case of `C=CCn1c(SCCC)nc2sc3c(c2c1=O)CCc1ccccc1-3` it was 0.4%; in that of `Cc1cccc(/C=C2/SC(=S)N(CN3CCCCC3)C2=O)c1`, 11.3%. In the case of `COc1ccc(OC)c(/C=C2N=C(/C=C/c3ccccc3)OC/2=O)c1`, the displacement came out at 9.6%.

For `COc1ccccc1C1=N/C(=C\c2ccc3c(c2)OCO3)C(=O)O1`, the displacement came to 111%.

On to `COc1ccc(CNC(=O)Cc2ccc(Br)cc2)cc1`, for which the displacement is 0%. In the case of `CCOC(=O)C1=C(O)/C(=C/c2cc(OC)c(OC)c(OC)c2)SC1=Nc1ccc(C)cc1` it was -5.5%; in that of `COC(=O)COc1ccc(/C=C2\C(=O)NC(=O)N(C)C2=O)cc1OC`, -18.2%; in that of `CC(=O)N(CCC1(Cc2ccccc2)CCOC(C)(C)C1)Cc1ccccc1` (stereo not drawn), 7.8%.

With `O=C1S/C(=C\c2ccc(-c3ccc([N+](=O)[O-])cc3)o2)C(=O)N1c1ccccc1`, the displacement was determined as 70.2%.

`O=C(CN1C(=O)c2ccccc2C1=O)Nc1nc(-c2ccccc2)cs1`: the displacement stood at -6.7%. In the case of `O=[N+]([O-])c1ccc(F)c(NS(=O)(=O)c2cc(Cl)ccc2Cl)c1` it was -1.9%; in that of `CCOc1ccccc1C1Nc2ccccc2NC2=C1C(=O)CC(c1ccc(OC)c(OC)c1)C2` (stereo not drawn), 11.3%; in that of `O=C(Nc1cccc(NC(=O)c2ccc(Cl)cc2Cl)c1)c1ccc(-c2ccc([N+](=O)[O-])cc2)o1`, 106%.

Consider `CCc1cc2c(C)cc(=O)oc2cc1OC(C)=O`, for which the displacement is 10.1%. As to `C/C(=N\NC(=O)CCc1c(C)n[nH]c1C)c1ccc(N)cc1`, the displacement came out at -4%. Regarding `CC(Oc1ccc2oc(-c3ccccc3)c(C(=O)O)c2c1)C(=O)O` (stereo not drawn), the displacement amounted to 59.2%. As for `O=C(NNC(=O)c1cc([N+](=O)[O-])ccc1Cl)c1ccc([N+](=O)[O-])cc1`, the displacement came to -4.8%.
